# Data taken from PMC6664820, “Novel natural and synthetic inhibitors of solute carriers SGLT1 and SGLT2” (Pharmacology Research & Perspectives, 2019).
# In all, about 1,900 compounds went through this assay and about 40 (2%) showed an effect of 50% or more. Many of the other results were omitted from the sample, so strong results are more common in it than they were. Residues, ends and D or L forms follow the SMILES beside them.
# Target: human SGLT1 (hSGLT1) (human, UniProt P13866)
# Assay: primary screen, percent of control activity; higher = less effect of the substance
# Parameters: single well
# Details: 50 µM
# Protocol: Two days before the assay, CHO‐wild type and CHO‐hSGLT1 cells were seeded in maintenance medium at 25 000 cells/well in clear‐bottom black 96‐well cell culture plates. Before the assay, cells were washed 3 times with 150 μL/well D‐glucose free DMEM with 0.3% (w/v) BSA. Library compounds at 50 μmol/L (singlicate) prepared in D‐glucose free DMEM with 160 μmol/L 1‐NBD‐glucose and 0.3% (w/v) BSA and negative controls (triplicate) were added at 100 μL/well and placed in a humidified incubator at 37°C with 5% CO2 for 90 minutes. Next, cells were washed 3 times with DMEM with 0.3% (w/v) BSA (150 μL/well). Care was taken to remove all medium after the last wash. Finally, 1‐NBD‐glucose was extracted from the cells by adding 10 μL/well isopropanol and orbital shaking for 5 minutes at 600 rpm, followed by incubation in the dark for 30 minutes. Fluorescence was measured on a Tecan Infinite M200 Microplate Reader (Tecan, Männedorf, Switzerland) with excitation at 445 nm and emission at 525 nm. The amount of 1‐NBD‐glucose taken up by the CHO‐wild type or CHO‐hSGLT1 cells in the presence or absence of test compounds was interpolated from 1‐NBD‐glucose calibration standards. The background uptake by CHO‐wild type was subtracted from the uptake by CHO‐hSGLT1. Background corrected uptake with test compound was expressed as a percentage of corrected uptake without test compound.
# Chain of human SGLT1 (hSGLT1) (P13866 whole entry, looked up): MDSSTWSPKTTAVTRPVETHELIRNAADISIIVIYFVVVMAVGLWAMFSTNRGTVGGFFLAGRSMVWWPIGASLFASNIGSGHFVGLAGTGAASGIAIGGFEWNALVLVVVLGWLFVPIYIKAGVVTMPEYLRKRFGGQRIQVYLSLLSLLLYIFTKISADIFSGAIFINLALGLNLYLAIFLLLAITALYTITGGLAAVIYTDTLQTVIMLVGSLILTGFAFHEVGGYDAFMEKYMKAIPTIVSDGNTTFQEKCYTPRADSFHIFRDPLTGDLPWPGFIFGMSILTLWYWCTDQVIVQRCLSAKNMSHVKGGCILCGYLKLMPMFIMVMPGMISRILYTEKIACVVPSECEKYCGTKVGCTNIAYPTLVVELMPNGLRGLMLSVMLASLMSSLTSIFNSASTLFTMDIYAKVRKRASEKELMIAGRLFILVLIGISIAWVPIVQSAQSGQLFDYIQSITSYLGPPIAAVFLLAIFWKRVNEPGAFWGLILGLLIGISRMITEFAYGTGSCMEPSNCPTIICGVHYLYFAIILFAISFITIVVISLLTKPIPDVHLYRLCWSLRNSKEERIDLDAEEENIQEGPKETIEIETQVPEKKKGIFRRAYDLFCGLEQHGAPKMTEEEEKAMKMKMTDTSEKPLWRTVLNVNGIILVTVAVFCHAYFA
row,SMILES,NORMALIZED SGLT1 ACTIVITY (%)
1,CCC(C)(C)C(=O)O[C@H]1C[C@@H](C)C=C2C=C[C@H](C)[C@H](CC[C@@H]3C[C@@H](O)CC(=O)O3)[C@H]21,96%
2,COc1ccc(C[C@H](N)C(=O)N[C@@H]2[C@@H](CO)OC(n3cnc4c(N(C)C)ncnc43)[C@@H]2O)cc1.Cl.Cl (stereo partly drawn),116%
3,O=P(O)(O)O.c1ccc(CN(CC2=NCCN2)c2ccccc2)cc1,87%
4,CC(=O)[O][Hg][c]1ccccc1,4%
5,CCCCC[C@H]1C(=O)O[C@H](C)[C@H](NC(=O)c2cccc(NC=O)c2O)C(=O)O[C@@H](C)[C@@H]1OC(=O)CC(C)C,220%
6,O=[N+]([O-])c1ccc(O)c([N+](=O)[O-])c1,145%
7,CCOP(=S)(OCC)Oc1ccc2c(C)c(Cl)c(=O)oc2c1,118%
8,COC(=O)C1[C@H]2C[C@H]3c4[nH]c5ccccc5c4CCN3C[C@@H]2CC[C@@H]1O.Cl (stereo partly drawn),120%
9,CN(C)C(=O)Oc1ccc[n+](C)c1.[Br-],105%
10,COc1ccc2c(=O)cc(-c3ccccc3OC)oc2c1,139%
11,Oc1cc(O)cc(/C=C/c2ccccc2)c1,39%
12,CC[C@H](C)[C@H](N)C(=O)N1CCC[C@H]1C(=O)N[C@H](C(=O)O)[C@@H](C)CC,98%
13,COc1cc(O)cc(/C=C/c2ccccc2)c1,494%
14,CNC(C)[C@H](O)c1ccccc1.Cl (stereo partly drawn),106%
15,Cn1nnnc1SCC1=C(C(=O)[O-])N2C(=O)C(NC(=O)C(O)c3ccccc3)C2SC1.[Na+] (stereo not drawn),150%
16,CCOP(=S)(OCC)Oc1cc(C)nc(C(C)C)n1,107%
17,CC(=O)OCC1=C(C(=O)[O-])N2C(=O)[C@@H](NC(=O)Cc3cccs3)[C@H]2SC1.[Na+],140%
18,Cn1c(=O)c2c(ncn2CCCl)n(C)c1=O,183%
19,N[C@@H](Cc1ccccc1)C(=O)N[C@@H](Cc1ccc(O)cc1)C(=O)O (H-Phe-Tyr-OH),112%
20,CC(C)CCCC(C)[C@H]1CCC2C3CC=C4C[C@@H](O)CC[C@]4(C)C3CC[C@@]21C (stereo partly drawn),120%
21,CCCCCCCCCCCCCCCC[N+](C)(C)C.[Br-],19%
22,CNC(=O)O/N=C(/C)SC,76%
23,C[N+](C)(C)CCCCCC[N+](C)(C)C.[Br-].[Br-],95%
24,Clc1ccc(C(c2ccc(Cl)cc2)C(Cl)(Cl)Cl)cc1,86%

row,SMILES,NORMALIZED SGLT1 ACTIVITY (%)
1,Cl.Nc1c(Br)cc(Br)cc1CNC1CCC(O)CC1 (stereo not drawn),99%
2,O=C(Cn1ccnc1[N+](=O)[O-])NCCO,119%
3,CCC(CCC(C)[C@H]1CCC2C3CC=C4C[C@@H](O)CC[C@]4(C)C3CC[C@@]21C)C(C)C (stereo partly drawn),106%
4,O=C(O)COc1ccc(Cl)cc1Cl,196%
5,C[C@H]1[C@H](C)CC[C@]2(C(=O)O)CC[C@]3(C)C(=CC[C@@H]4[C@@]5(C)CC[C@H](O)C(C)(C)[C@@H]5CC[C@]43C)[C@H]12,84%
6,COc1c2c(cc3c1OCO3)CC[N+](C)=C2.[Cl-],98%
7,CC1(C)C(=O)C=C[C@@]2(C)C1=C(O)C(=O)[C@]1(C)C2CC[C@@]2(C)[C@H](c3ccoc3)C[C@H]3O[C@]321 (stereo partly drawn),45%
8,CC1=CC(=O)C2=C(C)CC[C@@H]3[C@H](OC(=O)[C@H]3C)[C@@H]12,109%
9,CN1CCc2c(c3ccccc3n2Cc2ccccc2)C1.O=S(=O)(O)c1cccc2c(S(=O)(=O)O)cccc12,69%
10,C=C1C(C2(C)C=CC(=O)C(C)(C)C2CC(=O)OC)CC[C@@]2(C)[C@H](c3ccoc3)OC(=O)C3OC132 (stereo partly drawn),86%
11,CC1(C)Oc2ccc3ccc(=O)oc3c2CC1O (stereo not drawn),159%
12,C[C@@H]1CC[C@@]2(NC1)O[C@H]1C[C@H]3C4CC=C5C[C@@H](O)CC[C@]5(C)C4CC[C@]3(C)C1[C@@H]2C (stereo partly drawn),109%
13,CCCCC1=NC2(CCCC2)C(=O)N1Cc1ccc(-c2ccccc2-c2nnn[nH]2)cc1,117%
14,COc1ccc(CCC(=O)c2c(O)cc(O[C@@H]3O[C@H](CO)C(O)[C@H](O)C3O[C@@H]3O[C@@H](C)[C@H](O)[C@@H](O)[C@H]3O)cc2O)cc1O (stereo partly drawn),143%
15,C=Cc1c(C)c2[n]3c1C=c1c(C)c(CC)c4[n]1[Cu]31[n]3c(c(C)c5c3C(=c3c(CCC(=O)[O-])c(C)c([n]31)=C2)C(C(=O)[O-])C5=O)C=4.[Na+].[Na+] (stereo not drawn),94%
16,CC(=O)Oc1ccc(Cl)c2cccnc12,202%
17,OC[C@H]1O[C@@H](n2cnc3c(NCc4ccco4)ncnc32)[C@H](O)[C@@H]1O,142%
18,C1CCC(C(CC2CCCCN2)C2CCCCC2)CC1.O=C(O)/C=C\C(=O)O (stereo not drawn),1%
19,CC(C)NC(=N)NC(=N)Nc1ccc(Cl)cc1.Cl,130%
20,CN1CCCN=C1COC(=O)C(O)(c1ccccc1)C1CCCCC1.Cl (stereo not drawn),43%
21,Cl.N=C(N)NC(=N)Nc1ccccc1,136%
22,Cl.OC(CCN1CCCC1)(c1ccccc1)C1CCCCC1 (stereo not drawn),45%
23,O=c1ccc2cc(O)c(O)cc2o1,134%
24,CCCc1ncc(C[n+]2ccccc2C)c(N)n1.Cl.[Cl-],87%
